These results are taken from ChEMBL document CHEMBL3988442, “University of Dundee, Small-Polar-MMV Screening Library” (2021).

Holding throughout (design): scale not given: direction of the effect not stated beside the values
Test [1] concerns the target Protein translocase subunit SecA (Escherichia coli (strain K12)) (UniProt P10408). The test is described as follows: Assay to Identify E. coli SecA ATPase Inhibitors. The format is functional. The following applies: 30 µM.
Test [2] deals with T1, Ubiquitin-activating enzyme e1, putative (Leishmania donovani (strain BPK282A1)) (UniProt E9BSI1).
T1 sequence (whole entry): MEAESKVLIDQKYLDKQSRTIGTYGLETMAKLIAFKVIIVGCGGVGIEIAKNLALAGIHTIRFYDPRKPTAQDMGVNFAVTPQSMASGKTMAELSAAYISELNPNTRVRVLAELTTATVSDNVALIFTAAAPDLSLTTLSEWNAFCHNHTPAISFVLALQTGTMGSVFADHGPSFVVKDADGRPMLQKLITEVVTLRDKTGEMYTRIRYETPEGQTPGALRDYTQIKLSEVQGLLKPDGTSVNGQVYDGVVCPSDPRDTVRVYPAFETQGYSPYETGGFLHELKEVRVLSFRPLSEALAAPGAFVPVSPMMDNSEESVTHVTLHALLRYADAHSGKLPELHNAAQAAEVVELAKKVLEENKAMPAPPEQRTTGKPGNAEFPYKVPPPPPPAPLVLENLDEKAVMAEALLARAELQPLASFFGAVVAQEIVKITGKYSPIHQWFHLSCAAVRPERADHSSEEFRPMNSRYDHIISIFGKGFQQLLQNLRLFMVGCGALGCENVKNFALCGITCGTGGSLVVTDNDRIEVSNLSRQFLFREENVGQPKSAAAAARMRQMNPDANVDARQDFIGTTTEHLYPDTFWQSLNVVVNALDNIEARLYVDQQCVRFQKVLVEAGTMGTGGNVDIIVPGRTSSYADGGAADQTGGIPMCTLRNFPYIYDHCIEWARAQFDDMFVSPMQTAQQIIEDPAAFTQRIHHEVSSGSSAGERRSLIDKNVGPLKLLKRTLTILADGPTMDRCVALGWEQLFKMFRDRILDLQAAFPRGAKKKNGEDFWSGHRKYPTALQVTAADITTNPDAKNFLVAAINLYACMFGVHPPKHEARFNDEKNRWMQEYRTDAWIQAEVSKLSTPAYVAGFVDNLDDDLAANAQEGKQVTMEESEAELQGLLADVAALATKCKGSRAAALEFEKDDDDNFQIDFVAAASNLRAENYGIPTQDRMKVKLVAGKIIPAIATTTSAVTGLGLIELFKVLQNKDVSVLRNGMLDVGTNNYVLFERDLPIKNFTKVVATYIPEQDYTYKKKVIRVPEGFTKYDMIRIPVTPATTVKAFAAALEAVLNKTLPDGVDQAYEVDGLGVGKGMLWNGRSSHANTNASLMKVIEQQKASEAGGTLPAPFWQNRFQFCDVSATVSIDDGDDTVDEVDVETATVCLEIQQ
Briefly: Leishmania donovani Ubiquitin Activating Enzyme (LdE1). The format is functional. The settings on record: 30 µM.

In test [3] the target is AMP-activated protein kinase, AMPK (Homo sapiens) (UniProt P54646+O43741+P54619+Q9UGJ0+Q9Y478+Q13131+Q9UGI9). The test is described as follows: AMP-dependent Kinase enzyme assay. An in vitro enzyme assay that detects ADP turnover that is directly proportional to AMPK activity. This uses naive AMPK that is activated during the assay with MK-8722. The format is functional. The settings on record: 30 µM.

Test [4] addresses Sialic acid-binding Ig-like lectin 9 (Homo sapiens) (UniProt Q9Y336). Briefly: Hs-Siglec9 ALPHAscreen SOP 20170721. The settings on record: 10 µM.
Another test has as its system Trypanosoma cruzi. The test is described as follows: Trypanosoma cruzi phosphomannomutase and mannose-1-phosphate guanylyltransferase assay. The format is functional. The following applies: 10 µM.
Test [5] deals with T2, Arginase-2, mitochondrial (Homo sapiens) (UniProt P78540).
T2 sequence (whole entry): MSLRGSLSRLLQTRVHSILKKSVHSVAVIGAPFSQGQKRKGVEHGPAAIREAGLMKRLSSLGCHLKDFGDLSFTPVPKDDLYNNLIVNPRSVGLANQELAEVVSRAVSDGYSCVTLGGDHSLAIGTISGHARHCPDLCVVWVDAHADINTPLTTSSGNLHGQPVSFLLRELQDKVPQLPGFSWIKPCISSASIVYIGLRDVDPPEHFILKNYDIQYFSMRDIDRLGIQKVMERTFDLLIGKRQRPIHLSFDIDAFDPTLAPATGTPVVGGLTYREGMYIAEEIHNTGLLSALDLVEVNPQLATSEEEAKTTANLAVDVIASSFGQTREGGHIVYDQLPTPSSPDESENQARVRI
Briefly: in vitro enzyme assay to detect the production of urea directly proportional to the activity of Arginase II. Further: in the data most compounds retested in dose-response had high values. Type of test: functional. The following applies: 33.3 µM.

The target of test [6] is T3, Proteasome subunit beta (Trypanosoma cruzi) (UniProt O96673).
T3 sequence (whole entry): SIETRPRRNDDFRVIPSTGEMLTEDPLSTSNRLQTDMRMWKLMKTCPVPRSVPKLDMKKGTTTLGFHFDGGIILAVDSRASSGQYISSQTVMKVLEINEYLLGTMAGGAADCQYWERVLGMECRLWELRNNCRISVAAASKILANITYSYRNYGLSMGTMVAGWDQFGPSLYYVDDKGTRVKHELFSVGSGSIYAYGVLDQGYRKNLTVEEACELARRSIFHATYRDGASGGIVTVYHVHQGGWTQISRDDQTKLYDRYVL
The test is described as follows: Trypanosoma cruzi proteasome chymotrypsin-like activity (TcProtChymo) assay. Further: in the data most compounds retested in dose-response had high values. The format is functional. The settings on record: 9.37 µM.

The species entered for a further test is Homo sapiens. Briefly: To identify inhibition of the IFN signalling (Jak-Stat) pathway via expression of an eGFP reporter gene under the control of an IFN-stimulated response element (ISRE) containing MxA promoter. The format is functional. The settings on record: 30 µM. A general note: Reporter assays use an easily measured gene product as a stand-in for the process of interest.

Test [7] addresses T4, Tyrosyl-tRNA synthetase, putative (Trypanosoma cruzi (strain CL Brener)) (UniProt Q4DSP6).
T4 sequence (whole entry): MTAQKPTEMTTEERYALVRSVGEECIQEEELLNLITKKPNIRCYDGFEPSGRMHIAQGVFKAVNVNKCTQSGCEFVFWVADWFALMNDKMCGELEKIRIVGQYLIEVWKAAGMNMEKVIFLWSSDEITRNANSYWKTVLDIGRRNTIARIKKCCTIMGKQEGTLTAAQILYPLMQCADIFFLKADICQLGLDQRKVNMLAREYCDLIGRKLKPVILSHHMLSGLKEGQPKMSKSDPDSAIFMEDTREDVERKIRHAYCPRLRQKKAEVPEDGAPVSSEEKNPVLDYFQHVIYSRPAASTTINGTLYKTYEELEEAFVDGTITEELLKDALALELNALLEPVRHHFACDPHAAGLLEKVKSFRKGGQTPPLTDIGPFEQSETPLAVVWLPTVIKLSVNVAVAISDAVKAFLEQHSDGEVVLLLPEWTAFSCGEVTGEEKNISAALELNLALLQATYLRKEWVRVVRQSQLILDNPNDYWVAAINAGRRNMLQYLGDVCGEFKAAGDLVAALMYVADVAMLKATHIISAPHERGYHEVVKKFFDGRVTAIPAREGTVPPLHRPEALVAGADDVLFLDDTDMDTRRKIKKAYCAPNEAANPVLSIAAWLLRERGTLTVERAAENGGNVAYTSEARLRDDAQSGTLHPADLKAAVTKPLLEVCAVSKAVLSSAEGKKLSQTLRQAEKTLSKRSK
The test is described as follows: Trypanosoma cruzi tyrosyl tRNA synthetase (TcYRS) _High Tyrosine SOP. Further: in the data most compounds retested in dose-response had high values. The settings on record: 30 µM. Type of test: functional.

For test [8], the target named is T4, Tyrosyl-tRNA synthetase, putative (Trypanosoma cruzi (strain CL Brener)). The test is described as follows: Trypanosoma cruzi tyrosyl tRNA synthetase (TcYRS) SOP. Type of test: functional. The settings on record: 30 µM.
Test [9] deals with Chromo domain-containing protein 1 (Saccharomyces cerevisiae (strain ATCC 204508 / S288c) (Baker's yeast)) (UniProt P32657). The test is described as follows: ScCHD-1 Enzyme Inhibition Assay. Further: in the data most compounds retested in dose-response had high values. Type of test: functional. The settings on record: 30 µM.

For some of these results: Measured potencies and affinities stand elsewhere.

Chain of Protein translocase subunit SecA (Escherichia coli (strain K12)) (P10408 whole entry): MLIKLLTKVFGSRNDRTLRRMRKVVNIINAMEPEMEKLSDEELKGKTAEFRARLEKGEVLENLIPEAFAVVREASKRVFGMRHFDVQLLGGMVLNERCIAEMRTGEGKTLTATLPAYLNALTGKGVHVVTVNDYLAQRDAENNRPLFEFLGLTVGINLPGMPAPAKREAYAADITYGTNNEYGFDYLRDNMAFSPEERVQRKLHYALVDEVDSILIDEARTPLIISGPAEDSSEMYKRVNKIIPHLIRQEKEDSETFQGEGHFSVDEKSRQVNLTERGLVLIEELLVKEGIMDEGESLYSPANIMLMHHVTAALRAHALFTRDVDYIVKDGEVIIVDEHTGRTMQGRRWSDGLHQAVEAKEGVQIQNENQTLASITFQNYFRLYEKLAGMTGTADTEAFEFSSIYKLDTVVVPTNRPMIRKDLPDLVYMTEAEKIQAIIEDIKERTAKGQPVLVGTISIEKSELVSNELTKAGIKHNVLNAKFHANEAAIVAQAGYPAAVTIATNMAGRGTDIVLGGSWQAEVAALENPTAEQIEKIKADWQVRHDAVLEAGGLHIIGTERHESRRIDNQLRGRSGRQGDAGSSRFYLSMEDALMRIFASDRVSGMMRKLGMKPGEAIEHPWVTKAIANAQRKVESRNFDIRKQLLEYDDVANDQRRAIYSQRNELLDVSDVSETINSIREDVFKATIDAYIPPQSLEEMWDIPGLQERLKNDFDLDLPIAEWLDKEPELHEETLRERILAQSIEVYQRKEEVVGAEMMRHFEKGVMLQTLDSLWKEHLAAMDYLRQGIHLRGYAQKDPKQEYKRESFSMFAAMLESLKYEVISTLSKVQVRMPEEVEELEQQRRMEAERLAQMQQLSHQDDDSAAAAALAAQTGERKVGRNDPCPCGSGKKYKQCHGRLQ
Chain of Chromo domain-containing protein 1 (Saccharomyces cerevisiae (strain ATCC 204508 / S288c) (Baker's yeast)) (P32657 whole entry, the tested form may be a part): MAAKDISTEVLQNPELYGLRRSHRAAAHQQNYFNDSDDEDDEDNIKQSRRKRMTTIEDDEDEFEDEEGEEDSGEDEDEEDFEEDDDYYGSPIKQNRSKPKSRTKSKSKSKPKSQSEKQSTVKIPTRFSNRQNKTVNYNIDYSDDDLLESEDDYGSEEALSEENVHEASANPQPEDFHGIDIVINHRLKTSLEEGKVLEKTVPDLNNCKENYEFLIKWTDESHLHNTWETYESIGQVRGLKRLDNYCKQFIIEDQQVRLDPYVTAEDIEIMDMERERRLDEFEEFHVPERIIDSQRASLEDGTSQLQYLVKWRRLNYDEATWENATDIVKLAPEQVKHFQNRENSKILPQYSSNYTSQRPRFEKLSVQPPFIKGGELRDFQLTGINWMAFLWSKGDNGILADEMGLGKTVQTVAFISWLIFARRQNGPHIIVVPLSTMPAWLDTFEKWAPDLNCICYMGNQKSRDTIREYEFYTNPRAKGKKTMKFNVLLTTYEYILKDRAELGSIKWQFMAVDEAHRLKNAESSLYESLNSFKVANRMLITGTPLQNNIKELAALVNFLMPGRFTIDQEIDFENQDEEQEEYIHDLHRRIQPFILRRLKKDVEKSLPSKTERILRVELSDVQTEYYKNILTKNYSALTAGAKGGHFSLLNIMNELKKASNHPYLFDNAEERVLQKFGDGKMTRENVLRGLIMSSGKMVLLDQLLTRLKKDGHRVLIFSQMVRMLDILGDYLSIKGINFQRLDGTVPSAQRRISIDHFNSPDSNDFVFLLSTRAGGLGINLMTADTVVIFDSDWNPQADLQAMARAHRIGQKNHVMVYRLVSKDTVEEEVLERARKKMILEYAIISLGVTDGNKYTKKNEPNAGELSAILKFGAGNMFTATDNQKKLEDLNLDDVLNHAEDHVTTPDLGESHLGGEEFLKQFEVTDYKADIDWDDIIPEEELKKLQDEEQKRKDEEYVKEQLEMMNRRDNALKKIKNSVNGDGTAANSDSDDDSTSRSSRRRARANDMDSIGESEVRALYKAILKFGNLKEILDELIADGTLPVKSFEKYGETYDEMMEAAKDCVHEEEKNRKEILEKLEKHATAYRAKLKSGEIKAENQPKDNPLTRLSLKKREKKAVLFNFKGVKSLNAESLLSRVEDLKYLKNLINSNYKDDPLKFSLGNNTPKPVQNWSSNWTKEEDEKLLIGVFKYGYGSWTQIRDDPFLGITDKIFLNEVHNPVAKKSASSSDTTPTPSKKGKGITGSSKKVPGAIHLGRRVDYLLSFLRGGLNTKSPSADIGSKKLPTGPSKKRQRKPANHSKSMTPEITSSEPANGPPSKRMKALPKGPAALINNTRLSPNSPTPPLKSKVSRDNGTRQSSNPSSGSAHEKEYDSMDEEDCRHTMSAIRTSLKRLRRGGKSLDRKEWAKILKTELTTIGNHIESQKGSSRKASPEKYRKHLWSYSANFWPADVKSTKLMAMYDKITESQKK
Chain of Sialic acid-binding Ig-like lectin 9 (Homo sapiens) (Q9Y336 whole entry): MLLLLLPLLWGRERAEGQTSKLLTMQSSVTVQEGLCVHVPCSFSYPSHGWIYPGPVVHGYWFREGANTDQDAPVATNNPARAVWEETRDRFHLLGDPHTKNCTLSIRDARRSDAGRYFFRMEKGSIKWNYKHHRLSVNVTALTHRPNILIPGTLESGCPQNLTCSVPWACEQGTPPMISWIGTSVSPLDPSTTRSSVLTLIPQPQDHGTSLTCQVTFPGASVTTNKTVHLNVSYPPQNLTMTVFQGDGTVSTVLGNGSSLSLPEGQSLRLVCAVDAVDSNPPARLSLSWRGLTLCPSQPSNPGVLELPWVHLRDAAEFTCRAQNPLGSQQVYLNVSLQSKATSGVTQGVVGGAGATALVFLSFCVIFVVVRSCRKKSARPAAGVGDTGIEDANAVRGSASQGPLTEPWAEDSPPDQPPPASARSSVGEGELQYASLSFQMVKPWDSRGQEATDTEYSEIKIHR

As to `O=C(NCc1csc(Br)c1)c1ccc(=O)[nH]n1`, the Percent Effect is -0.0216% in test [1]; 6.33% in [2]; 0.358% in [3]; -1.84% in test [4]; -3.18% in the test on Trypanosoma cruzi; 4.95% in test [5]. Moreover, the Percent Effect is 6.86% in test [6]; 13.1% in the test filed under Homo sapiens; 4.17% in test [7]; -10.1% in [8]; -8.89% in [9].
Consider `CCc1nsc(NC2CCCn3nc(COC)nc32)n1` (stereo not drawn), for which the Percent Effect in test [1] is -4.32%; in test [2], 13.3%; in test [3], -5.77%; in test [4], 21.4%; with Trypanosoma cruzi, 4.77%; in test [5], 16.7%. In addition, the Percent Effect is 9.94% in test [6]; 7.13% in the test filed under Homo sapiens; 3.83% in test [7]; 13.6% in [8]; -6.59% in test [9].
Regarding `CC(NC(=O)CNCCn1cccn1)c1ccc2c(c1)OCCO2` (stereo not drawn), the Percent Effect in test [1] was -2.65%; in test [2], -7.79%; in [3], 0.13%; in [4], 7.51%; in the test on Trypanosoma cruzi, 5.62%; in test [5], 1.07%. The Percent Effect was 7.6% in [6]; -0.448% in the test filed under Homo sapiens; 8.74% in [7]; 9.76% in test [8]; -7.52% in [9].
On to `CCN(Cc1ccc(OC)c(F)c1)C(=O)c1ccc(C)[nH]c1=O`, for which the Percent Effect was -3.17% in test [1]; 10.5% in test [2]; 2.62% in test [3]; 9.42% in test [4]; -0.188% in the test on Trypanosoma cruzi; 2.3% in [5]. The Percent Effect was 4.68% in [6]; 8.35% in the test filed under Homo sapiens; 8.33% in test [7]; 19.5% in test [8]; -8.67% in test [9].
Consider `c1ccc(C2CCCN2Cc2nnnn2C2CC2)cc1` (stereo not drawn), for which the Percent Effect was -4.62% in test [1]; -6.94% in test [2]; -1.81% in test [3]; -5.25% in [4]; -3.01% in the test on Trypanosoma cruzi; -1.32% in test [5]. The Percent Effect in test [6] was 9.12%; in the test filed under Homo sapiens, -12.1%; in test [7], 3.16%; in test [8] it was 0%; in test [9] it was 7.75%.
For `CN(C)C[C@H]1OC[C@@H]2CCN(C(=O)c3ccco3)C[C@@H]21`, the Percent Effect in test [1] is -8.17%; in test [2], -2.7%; in test [3], -0.601%; in test [4], -7.74%; in the test on Trypanosoma cruzi, -3.23%; in test [5], 0.248%. For the same molecule, the Percent Effect in [6] was -0.0858%; in the test listed under Homo sapiens, 11.6%; in [7], 1.07%; in test [8] it was 3.7%; in [9], 0.795%.
Regarding `Cn1cc(CCNC(=O)NC2CCS(=O)(=O)C2)cn1` (stereo not drawn), the Percent Effect in [1] is -5.97%; in test [2] it was -1.39%; in test [3] it was -3.17%; in test [4], -1.6%; in the test with Trypanosoma cruzi, -4.57%; in [5], -0.442%. Further, the Percent Effect in test [6] was 11.8%; in the test filed under Homo sapiens, -0.804%; in test [7], 0%; in [8], 5.13%; in test [9], -1.44%.
With `O=C(c1cccc(S(=O)(=O)NCCCc2ncc[nH]2)c1)N1CCOCC1`, the Percent Effect in [1] was -1.26%; in [2], 5.48%; in test [3], -0.693%; in [4], -4.52%; with Trypanosoma cruzi it was -7.05%; in test [5], 4.09%. The Percent Effect in test [6] is 13.8%; in the test listed under Homo sapiens, 5.99%; in [7], 2.15%; in test [8], 7.5%; in test [9] it was -3.79%.
